PubChem BioAssay AID999 (SRMLSC, 2007)
Calls of active or inactive are those of the source.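 Rule for the calls: active = viability at or below 21.59%, 3 SD under the median of tested compounds; inactive = the rest.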

Assay: viability loss in PTEN-deleted cells – cell-based, validation, diverse DP compound set (AID 999);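 note: 100% = median luminescence of untreated cell control wells and 0% = no signal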
Details: HCT116 PTEN-null viability, CellTiter-Glo, 60 h; at 10 µM; stronger effect = lower value
For `COC1=C[C@@H]2[C@@H]3Cc4ccc(OC)c(O)c4[C@]2(CCN3C)CC1=O`, the viability was 96% (inactive). For `O=C1C=CC(=O)C(Cl)=C1`, the viability was 95.1% (inactive). For `C[C@H]1CCC/C=C/C2C[C@H](O)C[C@H]2[C@H](O)/C=C/C(=O)O1` (some centres undefined), the viability was 58.2% (inactive). For `CC/C(=C(\c1ccccc1)c1ccc(OCCN(C)C)cc1)c1ccccc1`, the viability was 35.9% (inactive). For `COC[C@H]1OC(=O)c2coc3c2[C@@]1(C)C1=C(C3=O)C2CCC(=O)[C@@]2(C)C[C@H]1OC(C)=O` (some centres undefined), the viability was 78.4% (inactive). For `C[C@]12CC[C@@H](O)C[C@@H]1CC[C@@H]1[C@@H]2CC[C@]2(C)C(=O)CC[C@@H]12`, the viability was 98.8% (inactive). With `N#CC(C#N)=Cc1cc(O)c(O)c([N+](=O)[O-])c1` the viability was 106% (inactive). With `Nc1ccncc1` the viability was 100% (inactive). With `NCC(CC(=O)O)c1ccc(Cl)cc1` (centres undefined) the viability was 94.7% (inactive). With `CC[C@@]1(O)C(=O)OCc2c1cc1n(c2=O)-c2cc3ccccc3nc2C1` the viability was 24.7% (inactive). With `C=CCN1CC[C@]23c4c5ccc(O)c4O[C@H]2C(=O)CC[C@@]3(O)[C@H]1C5` the viability was 89.3% (inactive). For `NCCc1c[nH]c2ccc(O)cc12`, the viability was 98.1% (inactive). For `CCCN1CCC[C@@H]2Cc3cn[nH]c3C[C@H]21`, the viability was 105% (inactive). In the case of `CSC(=S)NCc1c[nH]c2ccccc12`, the viability is reported as 91.6% (inactive). With `O[C@H]1[C@H](O)[C@@H](O)CN2CC[C@H](O)[C@H]12` the viability was 97.8% (inactive). In the case of `CCN1C[C@@]2(COC)C3[C@@H](OC)[C@H]4C1[C@@]3(C1C[C@]3(O)C(OC)[C@H](O)[C@@]4(OC(C)=O)C1[C@H]3OC(=O)c1ccccc1)[C@H](OC)C[C@H]2O` (some centres undefined), the viability is reported as 89.3% (inactive). For `CC(C)(C)[C@]1(O)C[C@@H]2OC(=O)CC23C(=O)O[C@@H]2OC(=O)[C@H](O)C231` (some centres undefined), the viability was 93.3% (inactive). For `CC1=C2[C@H]3OC(=O)[C@@H](C)[C@@H]3CC[C@@]2(C)C=CC1=O`, the viability was 95.7% (inactive). In the case of `N#CC(C#N)=Cc1ccc([N+](=O)[O-])c(O)c1`, the viability is reported as 108% (inactive). In the case of `N#Cc1nn(-c2c(Cl)cc(C(F)(F)F)cc2Cl)c(N)c1S(=O)C(F)(F)F` (centres undefined), the viability is reported as 85.6% (inactive). For `O=C1C=C2C=C[C@@H]3C[C@@]2(O1)[C@H]1CCCCN31`, the viability was 79.4% (inactive). In the case of `C[C@@H]1O[C@@H](OC2CC(O)C3(CO)C4C(CCC3(O)C2)C2(O)CCC(C3=CC(=O)OC3)C2(C)C[C@H]4O)[C@H](O)[C@H](O)[C@H]1O` (some centres undefined), the viability is reported as 106% (inactive). In the case of `CN1C[C@H](CNC(=O)OCc2ccccc2)C[C@@H]2c3cccc4c3c(cn4C)C[C@H]21`, the viability is reported as 75.3% (inactive). With `C[C@@H]1CC[C@H]2[C@@H](C)C(=O)O[C@@H]3OC4(C)CC[C@@H]1[C@]32OO4` the viability was 71.5% (inactive). With `CNc1ccc2oc(C[C@@H]3OC4(CC[C@@H]3C)O[C@H](C(C)C(=O)c3ccc[nH]3)[C@H](C)C[C@H]4C)nc2c1C(=O)O` (some centres undefined) the viability was 3.3% (active). For `OCC1CCCN2CCCCC12` (centres undefined), the viability was 106% (inactive). In the case of `CN(C)[C@@H]1C(=O)C(C(N)=O)=C(O)[C@@]2(O)C(=O)C3=C(O)c4c(O)cccc4[C@@](C)(O)C3CC12` (some centres undefined), the viability is reported as 97.1% (inactive). In the case of `O=C1CCC[C@H]2[C@@H]3CCCN4CCC[C@H](CN12)[C@H]34`, the viability is reported as 105% (inactive). With `CC(C)c1cc2c(c(O)c1O)[C@@]1(C(=O)O)CCCC(C)(C)[C@@H]1CC2` the viability was 97.5% (inactive). In the case of `C=C(C)[C@H]1CN[C@H](C(=O)O)[C@H]1CC(=O)O`, the viability is reported as 99.8% (inactive). For `CC(=O)O[C@H]1[C@H]2[C@@H](OC(=O)Cc3ccccc3)[C@@H](C)C[C@]2(OC(C)=O)C(=O)/C(C)=C/[C@@H]2[C@H](CC[C@@]13CO3)C2(C)C`, the viability was 68.9% (inactive). With `CCCC[C@H]1C(=O)O[C@H](C)[C@H](NC(=O)c2cccc(NC=O)c2OC)C(=O)O[C@@H](C)[C@@H]1OC(=O)CC(C)C` the viability was 93.3% (inactive). For `CCCCCCCCCCCCCC(=O)O[C@@H]1[C@@H](C)[C@@]2(O)[C@@H](C=C(CO)C[C@]3(O)C(=O)C(C)=C[C@@H]23)[C@@H]2C(C)(C)[C@]12OC(C)=O`, the viability was 53.1% (inactive). For `COC(=O)C(O)C(O)(CCC(C)C)C(=O)OC1C(OC)=CC23CCCN2CCc2cc4c(cc2C13)OCO4` (centres undefined), the viability was 26.2% (inactive).
